# Screening results from PubChem BioAssay.
# Compounds with a hit are over-represented: about 2.8% of the library has one in this group of screens.
# FEN1 inhibitor = qHTS Assay for the Inhibitors of Human Flap endonuclease 1 (FEN1); P39748; Recombinant FEN1 flap cleavage, fluorescence, 15 min; Potency, µM (titrated, usually from 114 µM), inactives show top-dose activity change, negative = inhibition, actives largely listed as inhibitors; 0.35% of 390,000 active; further: potency means the concentration at half of the fitted maximal effect; on the % scale 0 is the no-effect control and ±100 the full control effect; nearly all actives have a fitted effect of over 65% in size
#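 With each library titrated from low to high concentration, compounds met 10 nM FEN1 for 15 min at room temperature before 50 nM substrate was added; readings at 0 and 15 min fed four-parameter Hill curve fits.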
# POLB inh = qHTS Assay for Inhibitors of DNA Polymerase Beta | P06746 | Pol beta primer extension/strand displacement, fluorescence kinetic | Potency, µM (highest dose often 114 µM), for inactives: top-dose activity change, negative = inhibition, hits mostly inhibitors | 1.3% of 340,000 active | AID 485314, 2010; further: potency means the concentration at half of the fitted maximal effect; on the % scale 0 is the no-effect control and ±100 the full control effect
#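 10 nM enzyme + cpd, 15 min RT; start with substrate 50 nM final; read 0 min and after 10 min RT. Corrected, normalized data; 4-parameter Hill curve fit.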
# POLI inh = qHTS for Inhibitors of Polymerase Iota | DNA polymerase iota (Homo sapiens), Q9UNA4 | Pol iota fluorescent replication assay, 10 min | Potency, µM (highest dose often 115 µM), inactives show top-dose activity, negative = inhibition, most hits filed as inhibitors | 1% of 390,000 active; further: potency means the concentration at half of the fitted maximal effect
#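 Fluorescent replication assay read twice, at 0 min and 10 min after adding 50 nM (final) substrate. Enzyme (10 nM) and compounds were first incubated 15 min at room temperature; enzyme-free buffer wells were negative controls.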
# POLH inh = qHTS for Inhibitors of Polymerase Eta; 1.2% of 390,000 active; Potency, µM (highest dose often 114 µM), for inactives: at the top dose activity change, negative = inhibition, actives largely listed as inhibitors; DNA polymerase eta (Homo sapiens), Q9Y253; recombinant Pol eta, fluorescent DNA replication assay; further: potency means the concentration at half of the fitted maximal effect; on the % scale 0 is the no-effect control and ±100 the full control effect
# Target sequence (Q9Y253 whole entry, looked up): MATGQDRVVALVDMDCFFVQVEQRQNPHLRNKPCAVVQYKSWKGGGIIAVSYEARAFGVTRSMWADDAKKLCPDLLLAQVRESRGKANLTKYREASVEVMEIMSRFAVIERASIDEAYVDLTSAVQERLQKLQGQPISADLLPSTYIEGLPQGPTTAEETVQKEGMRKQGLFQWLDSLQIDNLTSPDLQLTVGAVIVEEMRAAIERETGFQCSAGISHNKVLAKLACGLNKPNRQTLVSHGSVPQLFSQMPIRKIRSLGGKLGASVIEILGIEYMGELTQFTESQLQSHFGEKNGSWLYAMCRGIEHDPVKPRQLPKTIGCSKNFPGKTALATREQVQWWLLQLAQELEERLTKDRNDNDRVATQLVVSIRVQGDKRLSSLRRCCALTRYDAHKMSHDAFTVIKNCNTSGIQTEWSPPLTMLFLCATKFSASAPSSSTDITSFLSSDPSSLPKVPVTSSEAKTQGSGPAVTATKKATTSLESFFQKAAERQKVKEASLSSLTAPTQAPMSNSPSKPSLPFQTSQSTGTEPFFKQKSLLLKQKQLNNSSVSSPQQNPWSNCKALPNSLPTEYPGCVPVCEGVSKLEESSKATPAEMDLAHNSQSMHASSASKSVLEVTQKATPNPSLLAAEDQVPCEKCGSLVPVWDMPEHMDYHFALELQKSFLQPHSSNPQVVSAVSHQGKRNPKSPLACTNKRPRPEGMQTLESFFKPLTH
#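 Pol eta at 10 nM preincubated with compounds 15 min at room temperature; reaction started with fluorescent substrate (50 nM final) and read kinetically at 0 and 10 min.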
# Pol kappa inh = qHTS for Inhibitors of Polymerase Kappa. purified Pol kappa, fluorescent DNA synthesis assay, 10 min. Potency, µM (titrated, usually from 107 µM), inactives show top-dose activity, negative = inhibition, usual class: inhibitors. 0.53% of 400,000 active. AID 588579, 2011; further: potency means the concentration at half of the fitted maximal effect; on the % scale 0 is the no-effect control and ±100 the full control effect
#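 Pol kappa 10 nM + cpd, 15 min RT; start w/ substrate 50 nM final; fluorescence kinetic read, 0 and 10 min. Neg ctrl: buffer, no enzyme.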
# PI5P4K alpha inh = qHTS for Inhibitors of phosphatidylinositol 5-phosphate 4-kinase (PI5P4K); Phosphatidylinositol 5-phosphate 4-kinase type-2 alpha (Homo sapiens), P48426; max response, %; PI5P4Kalpha enzyme, ADP-Glo luminescence, 60 min; hits give low values; AID 652105, 2013; 1.2% of 330,000 active; active means max response of -50% or lower; inconclusive means between -30% and -50%; inactive means -30% or higher; further: value at the top dose of about 77 µM; on the % scale 0 is the no-effect control and ±100 the full control effect
#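 Single end-point luminescence (ADP-Glo) quantified ADP from PI5P4Kalpha turnover; ATP 5 microM final, 1 h at RT, 0.1% CHAPS and 0.28 mM EGTA in HEPES pH 7.4.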
# TbPGK inh = qHTS for inhibitors of Phosphogylcerate Kinase: Hit Validation Screen; Potency, µM (highest dose often 57.5 µM), for the others: top-dose activity change, negative = inhibition, actives largely listed as inhibitors; 79% of 500 active; TbPGK coupled GAPDH assay, Kinase-Glo luminescence; shares compounds with Pol kappa inh; AID 686980, 2013; further: potency means the concentration at half of the fitted maximal effect; on the % scale 0 is the no-effect control and ±100 the full control effect; nearly all actives have a fitted effect of over 65% in size
# POLI cherry-pick = qHTS for Inhibitors of Polymerase Iota: Confirmatory Assay for Cherry-picked Compounds. Pol iota primer extension, TAMRA/BHQ fluorescence. 77% of 1,500 active. shares compounds with Pol kappa inh. Potency, µM, actives largely listed as inhibitors; further: potency means the concentration at half of the fitted maximal effect
# * marks the source's active call; other numbers are inactive results; ? = inconclusive; . = not tested or not shown; ! = not confirmed by another sample; [ ] = dose if it differs, or a comment. Unless noted, the call rests on the fitted dose curve; in most records, active means well fitted curve in the direction sought with a large enough effect; inconclusive means small, poorly fitted or top-dose-only effect, or another doubt; inactive means no such curve, though single readings can be large; an effect the other way counts as inactive or inconclusive.
SMILES,FEN1 inhibitor,POLB inh,POLI inh,POLH inh,Pol kappa inh,PI5P4K alpha inh,TbPGK inh,POLI cherry-pick
CC(=O)Nc1ccccc1C(F)(F)F,-2%,3%,22%,-12%,-12%,0,.,.
CCS(=O)(=O)Nc1cccc(-c2nc3cccnc3s2)c1,-2%,18%,28%,-15%,8%,-2,.,.
Cc1ccc(S(=O)(=O)N2CCCCC2CCNC(=O)C(=O)NCC2CCCO2)cc1 (stereo unspecified),-6%,.,10%,-9%,-8%,-4,.,.
Cc1ccc(CNC(=O)c2nnn(CC(=O)Nc3cc(C)cc(C)c3)c2N)cc1,-20%,?,40µM*,?,?,-4,.,34*
Cc1cc(C)n2cc(CSCc3ccco3)nc2n1,4%,3%,?,?,-30%,2,.,.
COc1cccc(C2Nc3c(F)cc(Br)cc3C3C=CCC32)c1OC (stereo unspecified),-2%,-15%,4%,-7%,-6%,-3,.,.
c1ccn2cc(-c3ccc4c(c3)OCCO4)nc2c1,-15%,5%,?,-8%,-5%,-14,?,.
COc1ccc(-n2c(SCC(=O)Nc3nccs3)nnc2-c2ccc(Cl)cc2)cc1,17%,.,13%,?,0%,-16,.,?
COc1ccc(NC(=O)/C(Cl)=C(/Cl)S(=O)Cc2ccccc2Cl)cn1 (stereo unspecified),-17%,-1%,?,8%,-7%,?,.,.
CC1OC(C(C)(C)C)Cc2[nH][nH]c(=O)c21 (stereo unspecified),.,.,.,.,.,6,.,.
C[C@@H]1O[C@@H](O[C@@H]2[C@@H](O)[C@H](OCCc3ccc(O)c(O)c3)O[C@H](CO)[C@H]2OC(=O)/C=C/c2ccc(O)c(O)c2)[C@H](O)[C@H](O)[C@H]1O,?,.,?,-5%,22µM*,-26,.,21*
C=CCn1c(C)cc(-c2csc(N)n2)c1C,?,-1%,?,-11%,-2%,.,.,.
Cc1ccccc1Nc1nn2c(=O)c3ccc(C(=O)NCc4ccccc4)cc3nc2s1,8%,13µM*,79µM*,?,0%[60.1 µM],.,.,?
CCc1nc2ccc(C(=O)NCc3cc(OC)ccc3OC)cc2nc1CC,5%,0%,31%,-20%,1%[60.1 µM],.,.,.
COc1cccc(N=c2oc3cc(O)ccc3cc2C(=O)NCC2CCCO2)c1 (stereo unspecified),-9%,-15%,30%,-5%,0%,?,.,.
CC(=O)c1ccc2c(c1)C1C=CCC1C(C(=O)O)N2 (stereo unspecified),13µM*,32µM*,1.6µM*,1µM*,3.5µM*,-91*,9.2µM*,.
c1ccc2nc(-c3nc4ccccc4o3)ccc2c1,-11%,0%,16%,-3%,-11%,.,18µM*,.
Cc1csc(NC(=O)c2cn3ccccc3n2)n1,-4%,?,9%,-5%,-10%,-21,18µM*,.
Cc1cccc(/C(N)=N/OC(=O)c2ccc3c(c2)OCO3)c1,6%,-2%,-15%,-10%,-13%,?,10µM*,.
COc1cccc2c1NC(C(=O)O)C1CC=CC21 (stereo unspecified),25µM*,1.8µM*,1µM*,2.5µM*,7.9µM*,-96*,8.2µM*,.
CC(=O)c1c(C)oc2c1cc(NS(=O)(=O)c1ccc(Br)cc1)c1ccccc12,16%,-18%,48%,-21%,-2%[60.1 µM],.,.,.
CCOc1ccc(CCNC(=O)c2cn(C)c3ccc(S(=O)(=O)N4CCOCC4)cc3c2=O)cc1OCC,-10%,-1%,-13%,-14%,1%,-2,.,.
O=c1nc2cccc3c2=c(/c1=C(\O)c1ccccc1)c1ccccc1c3=O,?,10µM*,45%,50µM*,7%[60.1 µM],-14,.,?
O=C1c2ccccc2NC(c2ccccn2)N1c1ccccc1F (stereo unspecified),-2%,0%,1%,0%,-6%,.,.,.
COc1cc2ccc3c(CCN(C)C)cc(OC)c(OC)c3c2cc1OC,?,26%,?,-27%,-20%,-6,.,.
SMILES,FEN1 inhibitor,POLB inh,POLI inh,POLH inh,Pol kappa inh,PI5P4K alpha inh,TbPGK inh,POLI cherry-pick
COc1ccccc1-c1nc(-c2ccccn2)no1,-1%,20%,-1%,-15%,11%,?,18µM*,.
Cc1ccc(C(C2=C(O)CC(C)(C)CC2=O)C2C(=O)CC(C)(C)CC2=O)s1 (stereo unspecified),-9%,2%,-17%,4%,-13%,?,.,.
COCCN(C(=O)c1cc(CN2C(=O)c3ccccc3C2=O)ccc1OC)c1c(N)n(CC(C)C)c(=O)[nH]c1=O,20%,.,0%,-1%,-3%,0,.,.
COCCNC(=O)c1ccc(C2SCC(=O)N2Cc2ccco2)cc1 (stereo unspecified),7%,15%,-13%,-10%,1%,1,.,.
Cc1ccc2c(C(=O)CN3CCSCC3)c(C)[nH]c2c1,-20%,-14%,8%,-9%,-15%,?,.,.
CC1=C(C(=O)Nc2cccnc2)C(c2cccc(O)c2)n2nc(SCc3ccccc3)nc2N1 (stereo unspecified),-17%,-18%,79µM*,?,-6%[60.1 µM],.,.,?
COc1ccccc1C(=O)Nc1nc2ccccc2s1,-11%,-27%,?,-5%,14%,?,16µM*,.
Cc1cc(C)c(S(=O)(=O)N2CCC(n3c(C(F)(F)F)nc4cccnc43)CC2)c(C)c1,-1%,14%,21%,-17%,-3%,.,.,.
Cc1cc(=O)oc2cc(OCC(=O)N/N=C/c3ccccc3O)ccc12,0%,3.2µM*,29%,18µM*,-8%,-1,.,?
Cc1ccc(NC(=O)CSc2nc3ccccc3c3nc(CCn4c(C)nc5ccccc54)nn23)cc1F,-18%,?,79µM*,?,-11%[60.1 µM],.,.,?
CCOc1ccc(C=NNc2ccc(S(=O)(=O)Nc3ccccc3C(=O)O)cc2[N+](=O)[O-])cc1OC,79µM*,.,?,?,?,-74*,8.2µM*,.
